Results published in paper PMC7862700, “An all-to-all approach to the identification of sequence-specific readers for epigenetic DNA modifications on cytosine”.

Key:
Experiment in all cases: DAPPL (digital affinity profiling via proximity ligation, sequencing); 10 mM Tris-HCl pH 7.5, 50 mM NaCl, 1 mM DTT, 4% glycerol, room temperature, 30 min; GST-TFs on glutathione beads, 16-mer random dsDNA library, 0.1% formaldehyde crosslink after washing; high values mean tight binding
Conditions in all cases: protein: recombinant; tags: N-terminal GST; dsDNA, one strand shown
FLI1 = target: T1, FLI1 (Homo sapiens, UniProt Q01543 1-452)
T1 sequence: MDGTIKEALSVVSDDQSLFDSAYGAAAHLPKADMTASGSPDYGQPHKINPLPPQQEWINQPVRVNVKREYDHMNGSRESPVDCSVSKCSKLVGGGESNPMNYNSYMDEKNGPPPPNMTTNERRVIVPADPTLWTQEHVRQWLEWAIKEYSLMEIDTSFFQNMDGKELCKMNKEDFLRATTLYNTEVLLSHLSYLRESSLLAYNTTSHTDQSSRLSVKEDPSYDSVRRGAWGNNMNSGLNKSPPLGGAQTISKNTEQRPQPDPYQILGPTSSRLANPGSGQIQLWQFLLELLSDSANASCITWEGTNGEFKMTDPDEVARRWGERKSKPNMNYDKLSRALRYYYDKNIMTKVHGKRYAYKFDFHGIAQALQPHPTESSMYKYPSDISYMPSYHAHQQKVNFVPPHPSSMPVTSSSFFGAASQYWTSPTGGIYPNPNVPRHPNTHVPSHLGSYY
Method in brief: (§1)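 Pools were built from human transcription factors expressed in yeast as GST fusions, captured on glutathione beads and DNA-barcoded, along with a tag-only sample. Incubation with 200 nmole of a 16-mer random double-stranded DNA library lasted 30 min at room temperature in Tris/NaCl/DTT/glycerol buffer, and was followed by washing, 0.1% formaldehyde crosslinking, proximity ligation, PCR amplification and Illumina NextSeq500 sequencing. Binding signal is the quotient of each hexamer's read frequency for a factor and its frequency for the tag-only sample.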

ELK1 = target: T2, ELK1 (Homo sapiens, UniProt P19419 1-428)
T2 sequence: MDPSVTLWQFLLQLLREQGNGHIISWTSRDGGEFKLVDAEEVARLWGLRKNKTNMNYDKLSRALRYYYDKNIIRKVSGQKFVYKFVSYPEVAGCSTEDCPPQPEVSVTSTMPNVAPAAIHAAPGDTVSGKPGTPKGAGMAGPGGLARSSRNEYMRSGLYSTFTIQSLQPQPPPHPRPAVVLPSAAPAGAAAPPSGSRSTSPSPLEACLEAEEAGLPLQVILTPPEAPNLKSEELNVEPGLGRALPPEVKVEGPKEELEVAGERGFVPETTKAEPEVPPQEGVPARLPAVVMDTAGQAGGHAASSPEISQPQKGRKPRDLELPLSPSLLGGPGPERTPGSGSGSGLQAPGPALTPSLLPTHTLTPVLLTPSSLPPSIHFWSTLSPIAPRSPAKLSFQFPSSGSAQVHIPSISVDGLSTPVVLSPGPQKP
Method in brief: as §1

GABPA = target: T3, GABPA (Homo sapiens, UniProt Q06546 1-454)
T3 sequence: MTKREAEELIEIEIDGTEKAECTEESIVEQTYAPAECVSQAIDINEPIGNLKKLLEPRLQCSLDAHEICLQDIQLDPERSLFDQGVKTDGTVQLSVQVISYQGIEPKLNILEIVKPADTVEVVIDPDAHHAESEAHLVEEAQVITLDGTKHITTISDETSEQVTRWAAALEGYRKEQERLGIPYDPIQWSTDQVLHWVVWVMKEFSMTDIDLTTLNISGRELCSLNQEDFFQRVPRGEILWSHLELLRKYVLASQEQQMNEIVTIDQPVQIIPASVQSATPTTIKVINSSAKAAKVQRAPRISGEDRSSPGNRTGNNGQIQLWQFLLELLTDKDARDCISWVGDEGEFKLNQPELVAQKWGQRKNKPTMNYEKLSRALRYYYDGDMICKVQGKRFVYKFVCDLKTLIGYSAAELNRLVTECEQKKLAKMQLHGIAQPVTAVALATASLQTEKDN
Method in brief: as §1

ERG = target: T4, ERG (Homo sapiens, UniProt P11308 1-479)
T4 sequence: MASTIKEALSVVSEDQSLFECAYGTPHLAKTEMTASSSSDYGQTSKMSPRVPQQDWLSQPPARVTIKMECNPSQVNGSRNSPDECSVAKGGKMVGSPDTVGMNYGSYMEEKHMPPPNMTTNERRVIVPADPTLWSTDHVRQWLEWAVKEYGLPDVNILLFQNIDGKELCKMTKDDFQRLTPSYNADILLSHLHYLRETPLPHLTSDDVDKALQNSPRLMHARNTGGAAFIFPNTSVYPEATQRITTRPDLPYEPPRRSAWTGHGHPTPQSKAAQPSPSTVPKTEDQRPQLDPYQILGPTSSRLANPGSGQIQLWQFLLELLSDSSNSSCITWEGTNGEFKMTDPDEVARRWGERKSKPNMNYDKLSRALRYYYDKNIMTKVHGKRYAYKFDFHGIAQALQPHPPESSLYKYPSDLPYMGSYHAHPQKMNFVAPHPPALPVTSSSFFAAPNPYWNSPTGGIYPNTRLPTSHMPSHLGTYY
Method in brief: as §1

ELF1 = ELF1 (Homo sapiens, UniProt P32519 1-619)
Method in brief: as §1

EHF = target: T5, EHF (Homo sapiens, UniProt Q9NZC4 1-300)
T5 sequence: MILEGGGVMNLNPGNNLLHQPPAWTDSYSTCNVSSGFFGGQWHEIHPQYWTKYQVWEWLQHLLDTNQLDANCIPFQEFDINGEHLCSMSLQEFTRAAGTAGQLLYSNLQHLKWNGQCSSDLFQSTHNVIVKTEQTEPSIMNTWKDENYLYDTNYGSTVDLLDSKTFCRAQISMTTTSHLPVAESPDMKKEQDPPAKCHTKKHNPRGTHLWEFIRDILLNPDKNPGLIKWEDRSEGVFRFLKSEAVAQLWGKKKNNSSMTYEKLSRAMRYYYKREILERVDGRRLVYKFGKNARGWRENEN
Method in brief: as §1

SPI1 = SPI1 (Homo sapiens, UniProt P17947 1-270)
Method in brief: as §1

SPIB = SPIB (Homo sapiens, UniProt Q01892 1-262)
Method in brief: as §1

ELK3 = target: T6, ELK3 (Homo sapiens, UniProt P41970 1-407)
T6 sequence: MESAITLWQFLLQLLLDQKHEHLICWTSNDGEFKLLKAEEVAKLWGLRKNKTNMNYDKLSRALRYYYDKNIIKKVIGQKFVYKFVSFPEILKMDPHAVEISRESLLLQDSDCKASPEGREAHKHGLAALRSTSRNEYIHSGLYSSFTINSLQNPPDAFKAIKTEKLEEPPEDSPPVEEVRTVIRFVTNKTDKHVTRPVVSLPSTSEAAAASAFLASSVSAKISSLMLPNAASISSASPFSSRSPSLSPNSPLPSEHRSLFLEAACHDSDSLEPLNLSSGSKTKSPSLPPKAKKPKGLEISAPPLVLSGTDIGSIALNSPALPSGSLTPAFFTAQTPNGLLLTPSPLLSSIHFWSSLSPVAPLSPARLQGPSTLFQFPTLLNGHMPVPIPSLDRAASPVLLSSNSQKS
Method in brief: as §1

ELF1, sequence (P32519 whole entry): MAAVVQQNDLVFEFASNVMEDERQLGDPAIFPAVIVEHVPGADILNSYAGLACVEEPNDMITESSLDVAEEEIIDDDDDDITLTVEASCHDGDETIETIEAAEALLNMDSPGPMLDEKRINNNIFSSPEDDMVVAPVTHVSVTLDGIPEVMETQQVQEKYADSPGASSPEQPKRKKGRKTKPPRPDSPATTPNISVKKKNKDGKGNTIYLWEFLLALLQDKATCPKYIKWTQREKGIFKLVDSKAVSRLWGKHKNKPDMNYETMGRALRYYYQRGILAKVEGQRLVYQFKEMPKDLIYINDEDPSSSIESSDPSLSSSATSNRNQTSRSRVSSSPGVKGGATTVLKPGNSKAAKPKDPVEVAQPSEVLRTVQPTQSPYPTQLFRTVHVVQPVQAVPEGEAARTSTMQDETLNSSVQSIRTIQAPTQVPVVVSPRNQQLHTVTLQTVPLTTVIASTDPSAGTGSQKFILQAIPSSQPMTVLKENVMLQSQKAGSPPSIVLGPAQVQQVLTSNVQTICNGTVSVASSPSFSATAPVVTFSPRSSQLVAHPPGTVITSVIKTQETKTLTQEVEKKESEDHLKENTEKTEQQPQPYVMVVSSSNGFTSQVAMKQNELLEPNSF
SPIB, sequence (Q01892 whole entry): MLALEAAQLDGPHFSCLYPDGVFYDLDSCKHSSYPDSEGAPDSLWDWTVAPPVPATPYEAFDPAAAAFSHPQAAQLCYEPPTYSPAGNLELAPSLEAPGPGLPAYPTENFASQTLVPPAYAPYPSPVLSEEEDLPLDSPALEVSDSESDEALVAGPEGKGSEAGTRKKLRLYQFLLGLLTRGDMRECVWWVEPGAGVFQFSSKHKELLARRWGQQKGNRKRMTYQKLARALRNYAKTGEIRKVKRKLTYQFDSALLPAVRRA

Sequence	binding signal (FLI1)	binding signal (ELK1)	binding signal (GABPA)	binding signal (ERG)	binding signal (ELF1)	binding signal (EHF)	binding signal (SPI1)	binding signal (SPIB)	binding signal (ELK3)
GAAAAG	1.05 fold enrichment (6-mer frequency, TF over GST control)	1.01 fold enrichment (6-mer frequency, TF over GST control)	1.07 fold enrichment (6-mer frequency, TF over GST control)	1.06 fold enrichment (6-mer frequency, TF over GST control)	1.04 fold enrichment (6-mer frequency, TF over GST control)	1.11 fold enrichment (6-mer frequency, TF over GST control)	1.3 fold enrichment (6-mer frequency, TF over GST control)	1.14 fold enrichment (6-mer frequency, TF over GST control)	
AATCAG	1.1 fold enrichment (6-mer frequency, TF over GST control)	1.05 fold enrichment (6-mer frequency, TF over GST control)	1.19 fold enrichment (6-mer frequency, TF over GST control)	1.07 fold enrichment (6-mer frequency, TF over GST control)	1.1 fold enrichment (6-mer frequency, TF over GST control)	1.02 fold enrichment (6-mer frequency, TF over GST control)	1.04 fold enrichment (6-mer frequency, TF over GST control)	1.19 fold enrichment (6-mer frequency, TF over GST control)	
GATACG	1.11 fold enrichment (6-mer frequency, TF over GST control)	1.12 fold enrichment (6-mer frequency, TF over GST control)	1.12 fold enrichment (6-mer frequency, TF over GST control)	1.11 fold enrichment (6-mer frequency, TF over GST control)	1.15 fold enrichment (6-mer frequency, TF over GST control)	1.24 fold enrichment (6-mer frequency, TF over GST control)	1.04 fold enrichment (6-mer frequency, TF over GST control)	1.17 fold enrichment (6-mer frequency, TF over GST control)	1.18 fold enrichment (6-mer frequency, TF over GST control)
ACCTCG	1 fold enrichment (6-mer frequency, TF over GST control)	1.18 fold enrichment (6-mer frequency, TF over GST control)	1.24 fold enrichment (6-mer frequency, TF over GST control)	1.15 fold enrichment (6-mer frequency, TF over GST control)	1.11 fold enrichment (6-mer frequency, TF over GST control)	1.16 fold enrichment (6-mer frequency, TF over GST control)	1.14 fold enrichment (6-mer frequency, TF over GST control)	1.19 fold enrichment (6-mer frequency, TF over GST control)	
TGTTGA	1.15 fold enrichment (6-mer frequency, TF over GST control)	1.08 fold enrichment (6-mer frequency, TF over GST control)	1.16 fold enrichment (6-mer frequency, TF over GST control)	1.08 fold enrichment (6-mer frequency, TF over GST control)	1.16 fold enrichment (6-mer frequency, TF over GST control)	1.07 fold enrichment (6-mer frequency, TF over GST control)	1.11 fold enrichment (6-mer frequency, TF over GST control)	1.09 fold enrichment (6-mer frequency, TF over GST control)	
TTCTAA	1.28 fold enrichment (6-mer frequency, TF over GST control)	1.23 fold enrichment (6-mer frequency, TF over GST control)	1.2 fold enrichment (6-mer frequency, TF over GST control)	1.25 fold enrichment (6-mer frequency, TF over GST control)	1.23 fold enrichment (6-mer frequency, TF over GST control)	1.22 fold enrichment (6-mer frequency, TF over GST control)	1.14 fold enrichment (6-mer frequency, TF over GST control)	1.17 fold enrichment (6-mer frequency, TF over GST control)	1.08 fold enrichment (6-mer frequency, TF over GST control)
AGGCTC	1.04 fold enrichment (6-mer frequency, TF over GST control)	1.03 fold enrichment (6-mer frequency, TF over GST control)	1.12 fold enrichment (6-mer frequency, TF over GST control)	1.06 fold enrichment (6-mer frequency, TF over GST control)	1.12 fold enrichment (6-mer frequency, TF over GST control)	1.08 fold enrichment (6-mer frequency, TF over GST control)	1.02 fold enrichment (6-mer frequency, TF over GST control)	1.03 fold enrichment (6-mer frequency, TF over GST control)	
GTGCTC	1.26 fold enrichment (6-mer frequency, TF over GST control)	1.18 fold enrichment (6-mer frequency, TF over GST control)	1.25 fold enrichment (6-mer frequency, TF over GST control)	1.2 fold enrichment (6-mer frequency, TF over GST control)	1.19 fold enrichment (6-mer frequency, TF over GST control)	1.22 fold enrichment (6-mer frequency, TF over GST control)	1.36 fold enrichment (6-mer frequency, TF over GST control)	1.3 fold enrichment (6-mer frequency, TF over GST control)	
